# A number with no mark means an inactive call. Active and inactive are the calls of the source. Cut-off read from the data, not from the text of the source: active = inhibition above about 50%; inactive = the rest.
# Biological target: Prolyl endopeptidase-like (Mus musculus) (UniProt Q8C167)
# Assay: purified PREPL inhibitors, PREPL inhibitor project, biochemical, gel-based competitive ABPP, fluorescence, HTS hits (AID 624481)
# Details: at 20 µM, hits give high values
# Sequence of Prolyl endopeptidase-like (Mus musculus) (Q8C167 whole entry, looked up): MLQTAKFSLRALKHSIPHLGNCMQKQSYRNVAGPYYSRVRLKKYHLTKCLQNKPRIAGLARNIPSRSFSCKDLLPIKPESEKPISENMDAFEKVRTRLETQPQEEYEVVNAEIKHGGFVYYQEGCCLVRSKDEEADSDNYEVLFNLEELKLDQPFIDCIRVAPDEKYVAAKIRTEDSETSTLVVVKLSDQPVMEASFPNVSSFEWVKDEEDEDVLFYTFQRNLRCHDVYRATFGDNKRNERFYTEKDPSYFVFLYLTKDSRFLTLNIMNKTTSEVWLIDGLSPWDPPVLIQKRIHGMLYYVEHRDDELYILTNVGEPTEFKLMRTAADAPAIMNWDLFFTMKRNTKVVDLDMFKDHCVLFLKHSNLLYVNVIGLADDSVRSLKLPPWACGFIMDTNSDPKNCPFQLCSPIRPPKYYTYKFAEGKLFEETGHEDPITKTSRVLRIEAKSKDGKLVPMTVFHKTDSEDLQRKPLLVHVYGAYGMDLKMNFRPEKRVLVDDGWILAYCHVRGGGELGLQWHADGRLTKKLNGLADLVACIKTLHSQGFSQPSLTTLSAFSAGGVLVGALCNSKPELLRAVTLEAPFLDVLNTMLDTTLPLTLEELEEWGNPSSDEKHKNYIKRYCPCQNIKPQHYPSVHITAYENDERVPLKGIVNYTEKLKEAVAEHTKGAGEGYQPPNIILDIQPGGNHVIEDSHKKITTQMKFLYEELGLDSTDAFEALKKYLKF
row,Compound,inhibition
1,C#CCOCCOCCOCCNc1nc(N2CCN(C(=O)[C@H](Cc3ccc(O)cc3)n3cc([C@@H](N)CC(C)C)nn3)CC2)nc(N2CCN(C(=O)[C@H](Cc3cc4ccccc4[nH]3)n3cc([C@@H](N)CC(C)C)nn3)CC2)n1,-77%
2,C#CCOCCOCCOCCNc1nc(N2CCN(C(=O)C(Cc3cc4ccccc4[nH]3)n3cc(C(N)C(C)CC)nn3)CC2)nc(N2CCN(C(=O)C(Cc3cc4ccccc4[nH]3)n3cc(C(N)C(C)CC)nn3)CC2)n1 (stereo unspecified),-161%
3,Oc1sc(C=Nc2ccc(F)cc2)c2ccccc12,20%
4,O=C(Cc1ccc(Cl)cc1)Nc1ccc(N2CCN(C(=O)c3ccco3)CC2)cc1,-61%
5,COc1ccc(-c2c(-c3ccccc3)c(C(=O)C(=O)NCCCN(C)C)n3ccc4cc(OC)c(OC)cc4c23)cc1OC,-15%
6,Cc1cc(C)c2nc(N3C(=O)C(O)=C(C(=O)c4ccco4)C3c3ccco3)sc2c1 (stereo unspecified),45%
7,CCCCN1C(=N)N([C@@H](CN2CCC[C@H]2CN2C(N)=NC[C@@H]2Cc2ccccc2)C(C)C)C[C@H]1Cc1ccccc1,-44%
8,CN1CCN(c2ccc(NC(=O)COc3ccc(Cl)cc3Cl)cc2)CC1,-13%
9,CN(CC(=O)Nc1ccccc1Cl)C(=O)c1cccc(S(=O)(=O)N2CCN(Cc3ccccc3)CC2)c1,-6%
10,Cc1ccc(OCC(=O)Nc2ccc(N3CCN(C(=O)c4ccco4)CC3)cc2)c(C)c1,-7%
11,Cc1c(C#N)c(N=CN(C)C)c(C(=O)c2ccc(Br)cc2)n1-c1ccc(Cl)cc1,-59%
12,O=C1c2c(O)ccc(O)c2C(=O)c2c(NCCNCCO)ccc(NCCNCCO)c21,-46%
13,CCC(CN(C)C)Oc1cc(NCc2ccccc2)c2ncn(C(C)C)c2c1 (stereo unspecified),-65%
14,COc1ccc2cc1Oc1ccc(cc1)C[C@H]1c3cc(c(OC)cc3CCN1C)Oc1c(O)c(OC)cc3c1[C@H](C2)N(C)CC3,0%
15,COc1ccc(C(CCNCc2ccc(N(C)C)cc2)c2ccccc2)cc1 (stereo unspecified),-124%
16,CCN1CCCC1CNC(=O)c1ccc2c(c1)NC(=O)/C(=C\c1ccc(OC)c(OC)c1)S2 (stereo unspecified),3%
17,Cc1cc(NN=Cc2ccc(O)cc2)c2cccc(C)c2n1,1%
18,C#CCOCCOCCOCCNc1nc(N2CCN(C(=O)[C@H](CCCCN)n3cc([C@@H](N)C(C)CC)nn3)CC2)nc(N2CCN(C(=O)[C@H](Cc3cc4ccccc4[nH]3)n3cc([C@@H](N)CC(C)C)nn3)CC2)n1 (stereo partly specified),-8%
19,O=C(C1=C[C@@H](c2ccc(C(F)(F)F)cc2)C[C@@H](OCCCCO)O1)N1CCN(Cc2ccccc2)CC1,-70%
20,c1ccc(CCNc2nc(-c3ccccn3)nc3ccccc23)cc1,-127%
21,O=C(C1=C[C@@H](c2ccc(C(F)(F)F)cc2)C[C@@H](OCc2ccc(CO)cc2)O1)N1CCN(Cc2ccc3c(c2)OCO3)CC1,-49%
22,COc1ccc(N2CCN(c3ccc4nnc(CCC(=O)Nc5ccc(C)cc5)n4n3)CC2)cc1,-20%
23,COc1ccc(Cn2c(SCc3ccccc3C)nc3cc(OC)c(OC)cc3c2=N)cc1,52% (active)
24,O=C1N/C(=C/c2ccc(N3CCOCC3)cc2)C(=O)N1Cc1ccc(F)cc1,-30%
25,Nc1nn(-c2ccccc2)c(N)c1N=Nc1ccccc1,-16%
26,COc1ccc(CCNC(=O)c2cc3c(=O)n4ccccc4nc3n(CCCN3CCOCC3)c2=N)cc1,-26%

# Source: PubChem BioAssay AID624481 (The Scripps Research Institute Molecular Screening Center, 2012)
